# Data from PubChem BioAssay AID743145 (Broad Institute, 2013).
# Measured potencies and affinities stand elsewhere. Unmarked numbers belong to inactive results. How the calls were made is not given here.
# Experiment: cytotoxicity in COV434 cells, dose response, cytotoxicity control for PAX8 inhibitor project, cell-based, plate reader, dry powder, SA7 (AID 743145)
# Conditions: series mostly up to 35 µM; activity change, negative = cytotoxicity: at the top concentration
row,SMILES,"activity change, negative = cytotoxicity"
1,N#C[C@@H]1[C@@H](c2ccc(-c3ccccc3F)cc2)[C@@H](CO)N1C(=O)C1CCC1,-6.05%
2,O=C(NCCc1ccccc1)c1ccc2c(c1)OCCCO2,-23.6% [at 50 µM]
3,C[C@H](CO)N1C[C@H](C)[C@@H](CN(C)Cc2ccc(-c3ccccc3)cc2)Oc2ccc(NC(=O)C3CC3)cc2CC1=O,23.2%
4,C[C@@H]1CN([C@@H](C)CO)S(=O)(=O)c2ccc(C#C[C@@H](C)O)cc2O[C@H]1CN(C)Cc1ccc(-c2ccccc2)cc1,-5.91%
5,CC(=O)N1CCOc2ccc(S(=O)(=O)N3CCN(c4cccc(C(F)(F)F)c4)CC3)cc21,-13.7% [at 50 µM]
6,C[C@H](CO)N1C[C@H](C)[C@H](CN(C)C(=O)Nc2ccc(-c3cccs3)cc2)OCc2cnnn2CCCC1=O,3.45%
7,COc1cccc(C#Cc2ccc([C@H]3[C@@H](C#N)N(C(=O)c4ccccn4)[C@@H]3CO)cc2)c1,-14.5%
8,COc1ccc(S(=O)(=O)Nc2ccc3c(c2)CC(=O)N([C@@H](C)CO)C[C@@H](C)[C@@H](CN(C)Cc2ccc(-c4ccccc4)cc2)O3)cc1,-5.13%
9,N#C[C@H]1[C@@H](c2ccc(C#CC3CCCCC3)cc2)[C@@H](CO)N1S(=O)(=O)c1ccccc1,-24.8%
10,O=C1/C(=C/c2cccc(Br)c2)SC(=S)N1CCC(=O)N(CCO)c1ccccc1,-46.1% [at 50 µM]
11,C[C@@H]1CN([C@H](C)CO)C(=O)CCCn2cc(nn2)CO[C@H]1CN(C)C(=O)Nc1ccc(-c2cccs2)cc1,3.8%
12,O=C1/C(=C/c2ccccc2)SC(=S)N1CC(=O)N1CCCCC1c1cccnc1 (stereo unspecified),-3.46% [at 50 µM]
13,COc1ccc(S(=O)(=O)N2CCCCN3[C@H](CO)[C@H](c4ccc(C#CC(C)C)cc4)[C@H]3C2)cc1,17.6%
14,C[C@H]1CN([C@@H](C)CO)C(=O)CCCn2nncc2CO[C@@H]1CN(C)C(=O)Nc1ccc(-c2cccs2)cc1,0.845%
15,O=C(CCS(=O)(=O)c1ccccc1)Nc1nc2ccc(F)cc2s1,7.63% [at 50 µM]
16,COc1cccc(C#Cc2ccc([C@@H]3[C@@H](C#N)N(C(=O)C4CCCC4)[C@@H]3CO)cc2)c1,-18%
17,COc1ccc(S(=O)(=O)Nc2ccc3c(c2)CC(=O)N([C@@H](C)CO)C[C@H](C)[C@@H](CN(C)Cc2ccc(C(F)(F)F)cc2)O3)cc1,-2.58%
18,C[C@H]1CN([C@@H](C)CO)C(=O)Cc2cc(NC(=O)NC3CCCCC3)ccc2O[C@@H]1CN(C)Cc1ccc(-c2ccccc2)cc1,22.3%
19,COc1cccc(-c2ccc([C@H]3[C@@H](CO)N(C(=O)Cc4ccccc4)[C@H]3C#N)cc2)c1,-16.2%
20,COC(=O)[C@@]1(CCS(=O)(=O)c2ccccc2)N=C(c2ccc(OCCCO)cc2)O[C@H]1c1ccccc1,-28.9% [at 50 µM]
21,COc1cccc(C#Cc2ccc([C@@H]3[C@@H](C#N)N(C(=O)C4CCCCC4)[C@H]3CO)cc2)c1,-26.6%
22,Cc1ccccc1OCC(=O)Nc1cccc(C(=O)O)c1,7.84% [at 50 µM]
23,O=C(CN1C(=O)c2ccccc2S1(=O)=O)c1ccccc1Cl,-6.49% [at 50 µM]
24,CCc1cnc(N2[C@@H](C#N)[C@@H](c3ccc(C#CC(C)C)cc3)[C@@H]2CO)s1,5.79%
25,C[C@H](CO)N1C[C@H](C)[C@@H](CN(C)S(=O)(=O)c2ccc(-c3ccccc3)cc2)OCc2cn(nn2)CCCC1=O,5.76%
26,O=C(CN1C(=O)c2ccccc2S1(=O)=O)c1ccc(Cl)cc1Cl,8.31% [at 50 µM]
